# GRK2 inh = human GRK2 inhibition via aptamer displacement | P25098 | bead flow cytometry, FAM-aptamer displacement from GRK2 | inhibition of aptamer binding, % at 10 µM | actives 0.59% (n = 330,000);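 active = inhibition of aptamer binding above 40%, roughly 3 SD of noise, on plates passing a quality check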;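 note: median bead fluorescence of bound FAM aptamer so fluorescent compounds give negative values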
# B2AR ag = agonists of human beta-2 adrenergic receptor inducing internalization; P07550; Am2.2-beta2AR cells, FAP receptor internalization, flow cytometry; response, % (test concentration not listed); actives 0.43% (n = 340,000); AID 504454;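 active = response above a set limit, near 3 SD of response in nonfluorescent compounds, cut at about 42% in these data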
# Target sequence (P07550 whole entry, looked up): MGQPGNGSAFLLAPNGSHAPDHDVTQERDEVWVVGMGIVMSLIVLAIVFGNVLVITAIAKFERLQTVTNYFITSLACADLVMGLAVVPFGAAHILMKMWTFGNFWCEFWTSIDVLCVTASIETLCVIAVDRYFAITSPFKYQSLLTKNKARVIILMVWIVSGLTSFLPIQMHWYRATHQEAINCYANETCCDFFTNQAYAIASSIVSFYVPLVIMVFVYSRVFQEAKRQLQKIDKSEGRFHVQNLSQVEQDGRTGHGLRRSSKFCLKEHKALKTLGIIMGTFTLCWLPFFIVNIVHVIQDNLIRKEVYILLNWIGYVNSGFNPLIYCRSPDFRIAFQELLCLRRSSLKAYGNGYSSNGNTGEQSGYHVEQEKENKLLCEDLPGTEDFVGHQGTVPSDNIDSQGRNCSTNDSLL
# NTR1 ag = activates human neurotensin receptor 1; NTR1-U2OS beta-arrestin-GFP spot imaging, agonist mode; activation, % at 20 µM; actives 0.17% (n = 330,000); AID 493036;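 active = activation at or above 40% of the spot to cytoplasm intensity ratio, with at least 20 cells analyzed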
# A1 inh = inhibitors of the anti-apoptotic protein A1, read as caspase activation; MEF A1-2A-BIM cells, Caspase-Glo 3/7 luminescence, 3 h; percent of clofoctol response, vehicle zero; actives 0.066% (n = 330,000); caspase activation, % (test concentration not listed);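 active = over half of replicate activation scores above 10%, or exactly half above 10 with the replicate mean above 10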
# VLA-4 inh = inhibition in a human VLA-4 binding assay | P13612 | VLA-4 expressing cells, ligand binding flow cytometry | inhibition, % (about 7 µM as worked out from the volumes in the protocol) | actives 0.2% (n = 330,000); in the data active = inhibition above about 50%
# VLA-4 allo CP = confirmation of allosteric modulators of human VLA-4 integrin | shares compounds with VLA-4 inh | U937 cells, HUTS-21 LIBS mAb binding, flow cytometry; LDV ligand present at threefold Kd | inhibition, % at 6.7 µM | actives 2% (n = 1,300); in the data active = inhibition above about 40%
# A number is an active result; . = inactive; / = no result given; ! = a repeat was not active. Rows were chosen to be rich in hits. Some 1.3% of all compounds tested hit in one or more screens of this group.
SMILES,GRK2 inh,B2AR ag,NTR1 ag,A1 inh,VLA-4 inh,VLA-4 allo CP
CC(C(=O)NCC1CCCCC1)N1CCN(S(=O)(=O)/C=C/c2ccccc2)CC1 (stereo unspecified),.,.,.,.,.,.
Cc1c(NC(=O)c2c(F)c(F)c(F)c(F)c2F)c(=O)n(-c2ccccc2)n1C,.,.,.,.,.,.
CCC(=O)c1cn(CC(=O)Nc2ccc(C)cc2)c2ccccc12,.,.,.,.,.,.
Cc1cccc(CS(=O)(=O)c2ncc(CO)n2C)c1,.,.,.,.,.,/
O=C(NCCc1ccccc1)C1CCN(C(=O)c2ccc(F)cc2)CC1,.,.,.,.,.,/
CC(C)(C)OC(=O)N(CCc1ccccc1)Cc1cccc(OCc2cccc(NC(=O)c3ccccc3)c2)c1,/,.,/,/,/,/
Fc1ccc(Oc2nc(-c3ccccc3)nnc2C(F)(F)F)cc1,.,.,.,.,.,/
O=C(Nc1ccsc1C(=O)O)c1cccc(C(F)(F)F)c1,.,.,.,.,.,.
Cc1c(C)c2ccc(OCC(=O)Nc3ccc(N4CCC(C)CC4)cc3)cc2oc1=O,.,.,.,.,.,/
CCC(C)C(NC(=O)c1ccc(Cl)cc1)C(=O)O (stereo unspecified),.,.,.,.,93,.
COc1ccc2c(c1)N(C)/C(=C1/SC(=NCc3ccccc3)N(c3ccccc3)C1=O)S2,.,.,.,.,90.5,.
Cc1occc1C(=O)N/N=C/c1ccc(-c2ccccc2)cc1,.,.,.,.,.,/
Cc1ccc(C)c(N2CCN(C(=O)Cc3ccc(NC4=NC5CS(=O)(=O)CC5S4)cc3)CC2)c1 (stereo unspecified),.,.,.,/,56,.
Cc1ccc(S(=O)(=O)N2CCOCC2)cc1C(=O)NC(C)CCc1ccccc1 (stereo unspecified),.,.,.,.,.,/
O=C1CCN(CCCc2ccccc2)CCN1[C@H](CO)Cc1ccccc1,.,.,.,.,54,.
COc1ccc(CCNC(=O)C2CCN(c3nccc(C)n3)CC2)cc1,.,.,.,.,.,/
O=C1CCC([N+](=O)[O-])C(c2ccccc2C(F)(F)F)N1 (stereo unspecified),.,.,.,.,.,/
CN(C)S(=O)(=O)c1cc(C(=O)Nc2ccccc2C(=O)NC2CC2)ccc1Cl,.,.,.,/,.,/
CC12CCC(c3nnc(SCc4ccc(Cl)cc4)nc31)C2(C)C (stereo unspecified),.,.,.,.,.,/
O=C(NC(=S)NCc1ccc(-c2nc3ccccc3s2)cc1)c1ccco1,.,.,.,.,.,.
c1ccc2c(OCCCN3CCCCCC3)cccc2c1,.,.,.,.,.,/
COc1ccc([N+](=O)[O-])cc1NC(=O)C(C)OC(=O)Cn1[nH]c(=O)c2ccccc2c1=O (stereo unspecified),.,.,.,.,.,/
C=CCNc1nc(C(F)(F)F)nc2c1nnn2Cc1ccccc1Cl,.,.,.,.,70.0,.
CCOc1cc(NC(=O)C2CC2)c(OCC)cc1NC(=O)c1cccc(F)c1,.,.,.,.,.,/
CC(=O)n1c(=O)oc2ccccc21,.,.,.,.,.,/
SMILES,GRK2 inh,B2AR ag,NTR1 ag,A1 inh,VLA-4 inh,VLA-4 allo CP
CN(C)CC#CCOC(c1ccccc1)c1ccccc1,.,.,.,.,.,/
COc1ccc(CC(=O)NC2CCCCCC2)c(OC)c1,.,.,.,.,.,/
COC(=O)[C@]1(Cc2ccccc2)N[C@H](CN(C)S(=O)(=O)c2ccc(-c3ccccc3)cc2)[C@@H]2C(=O)N(Cc3ccccc3)C(=O)[C@@H]21,.,.,.,.,.,.
CNCC(O)COc1ccccc1 (stereo unspecified),.,.,.,.,.,/
COc1ccccc1-c1nc2cc(Cl)ccc2c(=O)n1O,.,.,.,.,.,/
O=C(O)c1ccccc1NC(=O)C(c1ccccc1)c1ccccc1,.,.,.,.,.,.
Cc1c(NC(=O)CN2CCN(C(=O)c3ccco3)CC2)c(=O)n(-c2ccccc2)n1C,.,.,.,.,.,.
Cc1ccc(Cl)cc1Nc1nc(N2CCOCC2)nc(N2CCOCC2)n1,.,.,.,.,.,/

# Bioassay records (PubChem BioAssay)
